# PMC7862700, “An all-to-all approach to the identification of sequence-specific readers for epigenetic DNA modifications on cytosine”
# Assays:
# Assay in all cases: DAPPL (digital affinity profiling via proximity ligation, sequencing); 10 mM Tris-HCl pH 7.5, 50 mM NaCl, 1 mM DTT, 4% glycerol, room temperature, 30 min; GST-TFs on glutathione beads, 16-mer random dsDNA library, 0.1% formaldehyde crosslink after washing; high values mean tight binding
# FLI1 = biological target: T1, FLI1 (Homo sapiens, UniProt Q01543 1-452); conditions: protein: recombinant; tags: N-terminal GST; dsDNA, one strand shown
# T1 sequence: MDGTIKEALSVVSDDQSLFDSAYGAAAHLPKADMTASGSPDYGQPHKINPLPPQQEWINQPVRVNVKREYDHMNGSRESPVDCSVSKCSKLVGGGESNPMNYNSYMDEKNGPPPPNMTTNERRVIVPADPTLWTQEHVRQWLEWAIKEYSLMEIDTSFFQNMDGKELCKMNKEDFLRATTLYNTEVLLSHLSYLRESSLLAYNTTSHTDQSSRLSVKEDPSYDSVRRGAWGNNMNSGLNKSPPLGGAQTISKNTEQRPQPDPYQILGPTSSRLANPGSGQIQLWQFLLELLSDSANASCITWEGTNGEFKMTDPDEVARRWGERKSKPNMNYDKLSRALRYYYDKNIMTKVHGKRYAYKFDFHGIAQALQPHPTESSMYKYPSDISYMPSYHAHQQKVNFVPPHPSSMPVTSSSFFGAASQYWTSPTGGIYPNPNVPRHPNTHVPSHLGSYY
# Procedure, shortened: (§1)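 The binding signal reported is, for every hexamer, its read frequency for a factor over its read frequency for the tag-only sample. Reads came from pools of yeast-expressed, GST-fused human transcription factors on glutathione beads, barcoded with DNA and mixed with that sample, which were incubated with 200 nmole of a random double-stranded 16-mer DNA library in Tris/NaCl/DTT/glycerol buffer at room temperature for 30 min. After washing, the pools were crosslinked with 0.1% formaldehyde, proximity-ligated with BsaI/T4 ligase for 1 h at 37 °C, PCR-amplified and sequenced on an Illumina NextSeq500.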
# ELK1 = biological target: T2, ELK1 (Homo sapiens, UniProt P19419 1-428); conditions: protein: recombinant; tags: N-terminal GST; dsDNA, one strand shown
# T2 sequence: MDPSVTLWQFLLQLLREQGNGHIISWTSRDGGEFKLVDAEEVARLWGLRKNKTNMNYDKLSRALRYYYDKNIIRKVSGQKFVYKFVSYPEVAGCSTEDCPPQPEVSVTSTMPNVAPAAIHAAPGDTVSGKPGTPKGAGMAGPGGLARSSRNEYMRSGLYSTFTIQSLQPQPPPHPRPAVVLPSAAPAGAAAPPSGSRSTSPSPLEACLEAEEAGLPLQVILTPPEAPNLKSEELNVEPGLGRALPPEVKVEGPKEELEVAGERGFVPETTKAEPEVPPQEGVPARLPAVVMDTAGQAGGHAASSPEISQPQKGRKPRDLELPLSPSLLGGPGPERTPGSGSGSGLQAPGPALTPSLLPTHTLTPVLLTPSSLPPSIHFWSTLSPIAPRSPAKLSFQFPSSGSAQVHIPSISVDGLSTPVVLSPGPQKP
# Procedure, shortened: as §1
# GABPA = biological target: T3, GABPA (Homo sapiens, UniProt Q06546 1-454); conditions: protein: recombinant; tags: N-terminal GST; dsDNA, one strand shown
# T3 sequence: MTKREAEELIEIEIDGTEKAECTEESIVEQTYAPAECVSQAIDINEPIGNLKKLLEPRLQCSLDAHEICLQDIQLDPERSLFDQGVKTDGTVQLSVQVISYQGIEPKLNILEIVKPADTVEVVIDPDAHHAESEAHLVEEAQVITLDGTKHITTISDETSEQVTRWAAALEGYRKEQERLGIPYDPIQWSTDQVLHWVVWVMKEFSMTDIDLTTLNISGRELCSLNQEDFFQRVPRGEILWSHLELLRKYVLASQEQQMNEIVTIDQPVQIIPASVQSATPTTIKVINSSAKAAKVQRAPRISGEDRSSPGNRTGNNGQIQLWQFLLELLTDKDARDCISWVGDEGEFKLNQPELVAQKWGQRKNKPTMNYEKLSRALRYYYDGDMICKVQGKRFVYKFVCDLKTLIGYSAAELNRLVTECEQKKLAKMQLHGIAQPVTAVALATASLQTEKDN
# Procedure, shortened: as §1
# ERG = biological target: T4, ERG (Homo sapiens, UniProt P11308 1-479); conditions: protein: recombinant; tags: N-terminal GST; dsDNA, one strand shown
# T4 sequence: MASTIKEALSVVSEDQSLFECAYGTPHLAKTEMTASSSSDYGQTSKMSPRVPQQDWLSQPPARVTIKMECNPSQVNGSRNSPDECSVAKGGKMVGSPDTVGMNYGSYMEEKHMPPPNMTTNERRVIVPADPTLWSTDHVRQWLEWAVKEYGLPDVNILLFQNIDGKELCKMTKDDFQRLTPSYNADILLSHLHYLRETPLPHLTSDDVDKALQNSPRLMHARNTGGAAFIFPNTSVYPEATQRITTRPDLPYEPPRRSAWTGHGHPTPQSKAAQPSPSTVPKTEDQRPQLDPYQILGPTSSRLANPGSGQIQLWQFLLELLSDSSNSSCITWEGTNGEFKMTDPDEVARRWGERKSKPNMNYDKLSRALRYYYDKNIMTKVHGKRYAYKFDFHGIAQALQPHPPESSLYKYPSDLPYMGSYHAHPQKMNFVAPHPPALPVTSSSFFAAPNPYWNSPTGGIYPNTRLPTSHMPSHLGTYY
# Procedure, shortened: as §1
# ELF1 = ELF1 (Homo sapiens, UniProt P32519 1-619); conditions: protein: recombinant; tags: N-terminal GST; dsDNA, one strand shown
# Chain of ELF1 (P32519 whole entry): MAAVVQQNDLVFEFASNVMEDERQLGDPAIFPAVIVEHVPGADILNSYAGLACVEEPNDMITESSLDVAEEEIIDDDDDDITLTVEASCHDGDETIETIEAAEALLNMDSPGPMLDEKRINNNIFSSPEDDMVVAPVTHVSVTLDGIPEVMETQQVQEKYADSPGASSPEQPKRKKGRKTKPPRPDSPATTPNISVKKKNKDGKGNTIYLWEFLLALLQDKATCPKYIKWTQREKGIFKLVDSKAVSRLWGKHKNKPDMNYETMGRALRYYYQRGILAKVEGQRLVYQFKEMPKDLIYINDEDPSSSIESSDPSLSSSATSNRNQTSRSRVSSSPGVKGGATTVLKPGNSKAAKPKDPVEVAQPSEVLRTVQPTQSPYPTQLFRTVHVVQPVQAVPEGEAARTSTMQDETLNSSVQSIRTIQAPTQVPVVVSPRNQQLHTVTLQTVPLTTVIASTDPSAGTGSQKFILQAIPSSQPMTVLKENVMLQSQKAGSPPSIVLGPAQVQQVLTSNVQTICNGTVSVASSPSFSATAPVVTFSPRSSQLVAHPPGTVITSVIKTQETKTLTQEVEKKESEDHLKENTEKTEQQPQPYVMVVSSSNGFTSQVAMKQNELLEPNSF
# Procedure, shortened: as §1
# EHF = biological target: T5, EHF (Homo sapiens, UniProt Q9NZC4 1-300); conditions: protein: recombinant; tags: N-terminal GST; dsDNA, one strand shown
# T5 sequence: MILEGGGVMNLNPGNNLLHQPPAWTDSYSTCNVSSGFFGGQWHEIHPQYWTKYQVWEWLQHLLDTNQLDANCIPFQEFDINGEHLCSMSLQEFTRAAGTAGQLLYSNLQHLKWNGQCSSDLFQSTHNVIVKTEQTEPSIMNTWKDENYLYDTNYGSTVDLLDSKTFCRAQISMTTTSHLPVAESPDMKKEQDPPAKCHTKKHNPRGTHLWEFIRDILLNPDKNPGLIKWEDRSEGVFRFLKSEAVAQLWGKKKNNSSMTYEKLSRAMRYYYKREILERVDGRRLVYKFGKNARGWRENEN
# Procedure, shortened: as §1
# SPI1 = SPI1 (Homo sapiens, UniProt P17947 1-270); conditions: protein: recombinant; tags: N-terminal GST; dsDNA, one strand shown
# Procedure, shortened: as §1
# SPIB = SPIB (Homo sapiens, UniProt Q01892 1-262); conditions: protein: recombinant; tags: N-terminal GST; dsDNA, one strand shown
# Chain of SPIB (Q01892 whole entry): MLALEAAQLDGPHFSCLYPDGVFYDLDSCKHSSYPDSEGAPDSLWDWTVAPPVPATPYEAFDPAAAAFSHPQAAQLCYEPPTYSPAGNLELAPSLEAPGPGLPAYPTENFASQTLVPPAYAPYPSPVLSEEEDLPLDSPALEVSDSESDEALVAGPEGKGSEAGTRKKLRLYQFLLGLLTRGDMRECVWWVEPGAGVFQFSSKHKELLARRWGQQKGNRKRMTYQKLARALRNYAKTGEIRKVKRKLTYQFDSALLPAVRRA
# Procedure, shortened: as §1
# ELK3 = biological target: T6, ELK3 (Homo sapiens, UniProt P41970 1-407); conditions: protein: recombinant; tags: N-terminal GST; dsDNA, one strand shown
# T6 sequence: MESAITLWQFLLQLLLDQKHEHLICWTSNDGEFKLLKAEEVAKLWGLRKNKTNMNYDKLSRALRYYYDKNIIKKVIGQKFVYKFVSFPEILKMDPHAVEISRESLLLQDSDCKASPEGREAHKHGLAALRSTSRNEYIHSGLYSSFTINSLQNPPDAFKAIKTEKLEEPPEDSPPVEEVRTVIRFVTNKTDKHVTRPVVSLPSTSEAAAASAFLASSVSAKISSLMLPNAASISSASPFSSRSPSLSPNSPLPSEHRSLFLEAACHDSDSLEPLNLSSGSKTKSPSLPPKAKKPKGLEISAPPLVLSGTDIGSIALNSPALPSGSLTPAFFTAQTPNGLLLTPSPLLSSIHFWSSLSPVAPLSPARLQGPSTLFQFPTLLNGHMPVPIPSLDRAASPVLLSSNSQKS
# Procedure, shortened: as §1
# FEV = biological target: T7, FEV (Homo sapiens, UniProt Q99581 1-238); conditions: protein: recombinant; tags: N-terminal GST; dsDNA, one strand shown
# T7 sequence: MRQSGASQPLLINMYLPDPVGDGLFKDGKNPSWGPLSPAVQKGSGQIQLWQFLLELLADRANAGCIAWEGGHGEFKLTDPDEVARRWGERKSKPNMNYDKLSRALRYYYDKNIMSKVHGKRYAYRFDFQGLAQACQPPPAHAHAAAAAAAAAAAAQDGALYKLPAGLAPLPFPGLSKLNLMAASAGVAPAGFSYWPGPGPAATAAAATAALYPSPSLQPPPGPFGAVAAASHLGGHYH
# Procedure, shortened: as §1
# ETV5 = ETV5 (Homo sapiens, UniProt P41161 1-510); conditions: protein: recombinant; tags: N-terminal GST; dsDNA, one strand shown
# Chain of ETV5 (P41161 whole entry): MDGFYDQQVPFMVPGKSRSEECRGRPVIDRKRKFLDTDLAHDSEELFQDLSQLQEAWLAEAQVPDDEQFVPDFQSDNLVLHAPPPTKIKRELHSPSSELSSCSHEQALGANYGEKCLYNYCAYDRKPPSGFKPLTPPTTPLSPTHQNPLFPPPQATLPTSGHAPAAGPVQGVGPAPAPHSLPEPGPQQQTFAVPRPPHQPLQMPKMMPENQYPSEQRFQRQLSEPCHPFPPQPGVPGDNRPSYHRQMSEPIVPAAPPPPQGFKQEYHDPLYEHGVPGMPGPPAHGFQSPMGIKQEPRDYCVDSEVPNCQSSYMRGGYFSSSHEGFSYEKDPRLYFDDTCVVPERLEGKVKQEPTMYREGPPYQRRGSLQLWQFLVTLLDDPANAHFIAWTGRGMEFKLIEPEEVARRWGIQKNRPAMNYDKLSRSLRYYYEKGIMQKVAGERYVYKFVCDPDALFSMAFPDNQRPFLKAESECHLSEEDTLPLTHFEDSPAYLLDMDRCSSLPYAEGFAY
# Procedure, shortened: as §1
# HSF1 = HSF1 (Homo sapiens, UniProt Q00613 1-529); conditions: protein: recombinant; tags: N-terminal GST; chain copies: 3; dsDNA, one strand shown
# Chain of HSF1 (Q00613 whole entry): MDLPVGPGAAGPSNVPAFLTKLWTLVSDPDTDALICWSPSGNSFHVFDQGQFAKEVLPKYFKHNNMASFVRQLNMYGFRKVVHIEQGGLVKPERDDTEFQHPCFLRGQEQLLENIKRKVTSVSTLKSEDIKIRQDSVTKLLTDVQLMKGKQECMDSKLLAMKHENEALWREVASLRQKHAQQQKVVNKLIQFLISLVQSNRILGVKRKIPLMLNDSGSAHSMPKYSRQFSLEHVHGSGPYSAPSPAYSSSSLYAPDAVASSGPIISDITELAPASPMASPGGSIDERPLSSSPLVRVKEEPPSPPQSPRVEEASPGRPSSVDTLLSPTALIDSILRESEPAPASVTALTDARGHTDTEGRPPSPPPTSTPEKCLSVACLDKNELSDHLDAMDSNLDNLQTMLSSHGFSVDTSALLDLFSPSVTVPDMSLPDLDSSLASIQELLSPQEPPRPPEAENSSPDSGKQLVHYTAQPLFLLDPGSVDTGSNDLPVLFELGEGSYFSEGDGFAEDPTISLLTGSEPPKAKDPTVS
# Procedure, shortened: as §1
# SPIC = biological target: T8, SPIC (Homo sapiens, UniProt Q8N5J4 1-248); conditions: protein: recombinant; tags: N-terminal GST; dsDNA, one strand shown
# T8 sequence: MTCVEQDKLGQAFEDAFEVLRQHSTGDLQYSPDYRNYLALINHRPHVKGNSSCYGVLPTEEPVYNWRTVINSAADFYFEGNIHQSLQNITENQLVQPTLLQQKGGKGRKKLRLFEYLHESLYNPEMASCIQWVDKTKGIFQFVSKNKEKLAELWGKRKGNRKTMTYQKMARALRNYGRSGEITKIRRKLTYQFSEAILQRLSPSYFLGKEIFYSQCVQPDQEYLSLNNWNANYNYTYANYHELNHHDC
# Procedure, shortened: as §1
# ELF4 = ELF4 (Homo sapiens, UniProt Q99607 1-663); conditions: protein: recombinant; tags: N-terminal GST; dsDNA, one strand shown
# Chain of ELF4 (Q99607 whole entry): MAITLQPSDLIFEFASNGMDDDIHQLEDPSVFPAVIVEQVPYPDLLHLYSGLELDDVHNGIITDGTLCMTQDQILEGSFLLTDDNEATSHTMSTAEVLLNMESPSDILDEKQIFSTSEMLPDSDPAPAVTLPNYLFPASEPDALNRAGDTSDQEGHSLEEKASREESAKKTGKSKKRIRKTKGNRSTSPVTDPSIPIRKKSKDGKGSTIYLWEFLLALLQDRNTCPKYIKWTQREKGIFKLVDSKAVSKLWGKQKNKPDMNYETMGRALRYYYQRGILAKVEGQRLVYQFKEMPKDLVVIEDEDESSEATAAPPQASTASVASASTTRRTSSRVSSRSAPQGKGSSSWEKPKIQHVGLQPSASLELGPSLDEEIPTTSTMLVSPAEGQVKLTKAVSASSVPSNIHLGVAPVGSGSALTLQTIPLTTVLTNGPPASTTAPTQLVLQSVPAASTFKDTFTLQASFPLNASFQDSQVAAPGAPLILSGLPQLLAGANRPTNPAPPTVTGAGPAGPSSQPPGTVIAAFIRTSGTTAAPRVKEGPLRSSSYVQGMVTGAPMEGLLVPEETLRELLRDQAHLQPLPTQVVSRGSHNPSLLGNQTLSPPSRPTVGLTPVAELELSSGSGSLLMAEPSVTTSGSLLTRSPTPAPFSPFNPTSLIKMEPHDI
# Procedure, shortened: as §1
# ELK4 = biological target: T9, ELK4 (Homo sapiens, UniProt P28324-2 1-405); conditions: protein: recombinant; tags: N-terminal GST; dsDNA, one strand shown
# T9 sequence: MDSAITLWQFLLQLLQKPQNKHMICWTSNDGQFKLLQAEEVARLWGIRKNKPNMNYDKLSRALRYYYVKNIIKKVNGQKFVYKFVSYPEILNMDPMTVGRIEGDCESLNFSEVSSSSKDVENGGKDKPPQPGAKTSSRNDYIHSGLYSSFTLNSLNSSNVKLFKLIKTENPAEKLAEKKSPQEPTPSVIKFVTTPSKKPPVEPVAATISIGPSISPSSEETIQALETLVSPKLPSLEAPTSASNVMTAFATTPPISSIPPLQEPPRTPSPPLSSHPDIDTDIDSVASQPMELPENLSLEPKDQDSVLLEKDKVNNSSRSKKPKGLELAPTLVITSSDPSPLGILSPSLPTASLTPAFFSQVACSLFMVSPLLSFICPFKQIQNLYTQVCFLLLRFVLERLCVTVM
# Procedure, shortened: as §1
# ETV2 = biological target: T10, ETV2 (Homo sapiens, UniProt O00321 1-342); conditions: protein: recombinant; tags: N-terminal GST; dsDNA, one strand shown
# T10 sequence: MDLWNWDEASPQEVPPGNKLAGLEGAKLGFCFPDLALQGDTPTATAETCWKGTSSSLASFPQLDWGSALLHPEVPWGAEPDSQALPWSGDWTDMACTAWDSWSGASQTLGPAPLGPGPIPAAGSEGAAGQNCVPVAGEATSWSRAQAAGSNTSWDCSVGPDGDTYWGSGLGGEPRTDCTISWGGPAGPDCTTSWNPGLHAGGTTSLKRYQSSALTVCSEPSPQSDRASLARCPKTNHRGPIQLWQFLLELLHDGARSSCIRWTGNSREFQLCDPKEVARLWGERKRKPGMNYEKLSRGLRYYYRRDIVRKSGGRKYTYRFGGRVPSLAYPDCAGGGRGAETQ
# Procedure, shortened: as §1
# ELF3 = biological target: T11, ELF3 (Homo sapiens, UniProt P78545 1-371); conditions: protein: recombinant; tags: N-terminal GST; dsDNA, one strand shown
# T11 sequence: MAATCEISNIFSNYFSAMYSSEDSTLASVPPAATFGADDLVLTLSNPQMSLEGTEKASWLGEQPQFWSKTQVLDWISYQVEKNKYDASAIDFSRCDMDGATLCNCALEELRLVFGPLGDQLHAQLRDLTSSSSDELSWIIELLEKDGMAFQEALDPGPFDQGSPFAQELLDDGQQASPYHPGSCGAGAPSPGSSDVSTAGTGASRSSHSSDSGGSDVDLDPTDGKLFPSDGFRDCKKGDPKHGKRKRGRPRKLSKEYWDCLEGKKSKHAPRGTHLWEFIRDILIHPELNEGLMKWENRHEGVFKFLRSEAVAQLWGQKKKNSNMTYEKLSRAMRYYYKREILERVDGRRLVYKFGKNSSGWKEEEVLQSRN
# Procedure, shortened: as §1
# CRX = CRX (Homo sapiens, UniProt O43186 1-299); conditions: protein: recombinant; tags: N-terminal GST; dsDNA, one strand shown
# Chain of CRX (O43186 whole entry): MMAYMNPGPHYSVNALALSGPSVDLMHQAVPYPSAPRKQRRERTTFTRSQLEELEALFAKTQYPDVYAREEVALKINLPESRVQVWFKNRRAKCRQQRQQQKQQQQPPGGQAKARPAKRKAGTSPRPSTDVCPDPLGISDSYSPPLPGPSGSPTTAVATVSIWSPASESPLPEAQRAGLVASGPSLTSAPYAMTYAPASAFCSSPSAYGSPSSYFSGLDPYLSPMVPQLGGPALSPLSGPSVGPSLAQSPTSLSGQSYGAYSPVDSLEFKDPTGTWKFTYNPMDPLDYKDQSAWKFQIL
# Procedure, shortened: as §1
# ETV1 = ETV1 (Homo sapiens, UniProt P50549 1-477); conditions: protein: recombinant; tags: N-terminal GST; dsDNA, one strand shown
# Chain of ETV1 (P50549 whole entry): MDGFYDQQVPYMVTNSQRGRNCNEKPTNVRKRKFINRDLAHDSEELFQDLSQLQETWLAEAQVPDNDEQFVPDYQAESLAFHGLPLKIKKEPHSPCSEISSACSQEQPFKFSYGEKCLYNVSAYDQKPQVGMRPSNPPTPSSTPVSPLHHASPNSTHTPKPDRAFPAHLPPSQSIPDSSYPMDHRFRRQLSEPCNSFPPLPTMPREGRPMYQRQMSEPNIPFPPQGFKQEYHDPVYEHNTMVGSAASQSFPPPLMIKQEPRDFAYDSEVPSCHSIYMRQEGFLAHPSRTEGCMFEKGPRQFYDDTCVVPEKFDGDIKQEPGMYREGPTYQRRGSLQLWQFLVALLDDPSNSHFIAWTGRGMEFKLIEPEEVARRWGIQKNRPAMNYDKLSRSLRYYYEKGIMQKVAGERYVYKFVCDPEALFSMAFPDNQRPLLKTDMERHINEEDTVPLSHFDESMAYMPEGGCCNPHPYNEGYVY
# Procedure, shortened: as §1
sequence,measurement,setting,value
ATGTCT,binding signal,FLI1,"1.21 fold enrichment (6-mer frequency, TF over GST control)"
same,binding signal,ELK1,"1.28 fold enrichment (6-mer frequency, TF over GST control)"
same,binding signal,GABPA,"1.36 fold enrichment (6-mer frequency, TF over GST control)"
same,binding signal,ERG,"1.22 fold enrichment (6-mer frequency, TF over GST control)"
same,binding signal,ELF1,"1.29 fold enrichment (6-mer frequency, TF over GST control)"
same,binding signal,EHF,"1.13 fold enrichment (6-mer frequency, TF over GST control)"
same,binding signal,SPI1,"1.32 fold enrichment (6-mer frequency, TF over GST control)"
same,binding signal,SPIB,"1.3 fold enrichment (6-mer frequency, TF over GST control)"
same,binding signal,ELK3,"1.18 fold enrichment (6-mer frequency, TF over GST control)"
same,binding signal,FEV,"1.27 fold enrichment (6-mer frequency, TF over GST control)"
same,binding signal,ETV5,"1.36 fold enrichment (6-mer frequency, TF over GST control)"
same,binding signal,HSF1,"1.17 fold enrichment (6-mer frequency, TF over GST control)"
same,binding signal,SPIC,"1.27 fold enrichment (6-mer frequency, TF over GST control)"
same,binding signal,ELF4,"1.28 fold enrichment (6-mer frequency, TF over GST control)"
same,binding signal,ELK4,"1.07 fold enrichment (6-mer frequency, TF over GST control)"
same,binding signal,ETV2,"1.26 fold enrichment (6-mer frequency, TF over GST control)"
same,binding signal,ELF3,"1.08 fold enrichment (6-mer frequency, TF over GST control)"
same,binding signal,CRX,"1.18 fold enrichment (6-mer frequency, TF over GST control)"
same,binding signal,ETV1,"1.23 fold enrichment (6-mer frequency, TF over GST control)"
